From PubChem BioAssay (NCATS)
Inconclusive results are not listed. Active and inactive are the calls of the source. The call rests on the fitted dose curve; in most records, active means well fitted cell-killing curve with a large enough effect; inconclusive means small, poorly fitted or top-dose-only effect, or effect the other way; inactive means no such curve, though single readings can be large or run the other way.

Assay: MultiTox-Fluor Cytotoxicity Assay - LYMP1-002 - Dead Cells (AID 960); further: nearly all actives have a fitted effect of over 60% in size;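 on cytotoxicity (dead cells): 0% = DMSO and 100% = tetraoctylammonium bromide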
Settings: LYMP1-002 lymphoblastoid cells, dead-cell protease fluorescence; series mostly up to 46.1 µM; cytotoxicity (dead cells): at the top concentration
From the text: NIH Chemical Genomics Center [NCGC]
NIH Molecular Libraries Screening Centers Network [MLSCN]
National Institutes of Environmental Health Sciences [NIEHS]
National Toxicology Program [NTP]
We have developed a 1536-well cell-based assay for quantitative high throughput screening (qHTS) against a number of cell lines to determine in vitro cytotoxicity of small molecules. This particular assay uses a human lymphoblastoid cell line (LYMP1-002) purchased from Coriell Institute.
NCGC Assay Protocol Summary:
The MultiTox-Fluor Cytotoxicity Assay (Promega) is a homogeneous method to simultaneously measure the relative number of live and dead cells in culture by detecting changes in cell membrane integrity. There are two fluorogenic peptide substrates in the assay reagent. Viable cells are determined when the cell-permeant substrate (GF-AFC) enters the cell and is cleaved by protease from live cells resulting in liberated fluorophore. This live-cell protease activity restricted to viable cells is proportional to cell number. The dead cells are determined by using fluorogenic cell-impermeant peptide substrate (bis-AAF-R110) which cleaved by dead cell proteases leaking from damaged cell membrane.
Using the MultiTox-Fluor Cytotoxicity Assay, the relative number of dead cells was measured in the lymphoblastoid cell line with complete culture medium following compound treatment for 16 hours. The assay was performed in opaque black Kalypsys 1536-well plates. In the screen, tetraoctylammonium bromide was used as positive control. Library compounds were measured for their ability to cause acute toxicity in the cell line, as reflected by an increase in dead cell protease activity, in a concentration-dependent manner. Data were normalized to the controls for basal activity (DMSO only) and 100% stimulation (15 uM tetraoctylammonium bromide). AC50 values were determined from concentration-response data modeled with the standard Hill equation.
qHTS protocol for MultiTox-Fluor Cytotoxicity assay
[Step] [Parameter] [Value] [Description]
1. Reagent; 5 uL; 2500 lymphoblastoid cells/well
2. Time; 5 hr; 37 C incubation
4. Controls; 23 nL; Tetraoctylammonium bromide 6.4pM to 92 uM
5. Time; 16 hr; 37 C incubation
6. Reagent; 5 uL; MuliTox-Fluor Assay reagent
7. Time; 60 min; Room Temperature
8. Detection; dead-cell fluorescence (Ex/Em=485/520); EnVision plate reader
Keywords: cytotoxicity, lymphoblastoid cell line, fluorescence, NTPHTS, NTPHTS_NCGC, NIEHS, EPA, DSSTox, MLSMR, MLSCN, NIH Roadmap, qHTS, NCGC
Potency means the concentration at half of the fitted maximal effect.

Structure (SMILES)	cytotoxicity (dead cells)	Potency
COc1ccc2c(c1)c(CC(=O)O)c(C)n2C(=O)c1ccc(Cl)cc1	0.981% (inactive)	–
COc1ccc(CCN(C)CCCC(C#N)(c2ccc(OC)c(OC)c2)C(C)C)cc1OC (stereo not drawn)	26.7% (inactive)	–
N[C@@H](Cc1c[nH]c2ccc(O)cc12)C(=O)O	10% (inactive)	–
CC(COc1ccccc1)N(CCCl)Cc1ccccc1 (stereo not drawn)	-18.1% (inactive)	–
Cc1cn([C@H]2C[C@H](N=[N+]=[N-])[C@@H](CO)O2)c(=O)[nH]c1=O	11.6% (inactive)	–
Nc1c2c(nc3ccccc13)CCCC2	-11.7% (inactive)	–
CCC1(c2ccccc2)C(=O)NCNC1=O	36.3% (inactive)	–
COc1ccc2[nH]cc(CCNC(C)=O)c2c1	–	inactive
Cn1c(=O)c2[nH]cnc2n(C)c1=O	1.29% (inactive)	–
Nc1ccn([C@H]2CC[C@@H](CO)O2)c(=O)n1	-2.36% (inactive)	–
Clc1ccc(C(c2ccccc2Cl)C(Cl)Cl)cc1 (stereo not drawn)	19.7% (inactive)	–
NCCS(=O)(=O)O	9.77% (inactive)	–
Cn1c(=O)c2c(ncn2C)n(C)c1=O	7.14% (inactive)	–
COc1cc2c(c(OC)c1OC)-c1ccc(OC)c(=O)cc1[C@@H](NC(C)=O)CC2	–	50.1 nM (active)
O=c1[nH]cc(F)c(=O)[nH]1	-3.73% (inactive)	–
CC(C)NCC(O)c1ccc(O)c(O)c1 (stereo not drawn)	21.9% (inactive)	–
Cc1cn([C@H]2C=C[C@@H](CO)O2)c(=O)[nH]c1=O	–	inactive
O=c1c(-c2ccc(O)cc2)coc2cc(O)cc(O)c12	-4.06% (inactive)	–
